The values below come from paper PMC12820563, “FoxP3 forms a head-to-head dimer in vivo and stabilizes its multimerization on adjacent microsatellites”.

Whole data set: some 16,000 sequences, median “rpm ratio (pull-down/input)” near 0.5, cut for the highest 2% near 5.5. What follows is part of a selection rich in the highest values, with near analogues and random picks from the rest.

This assay addresses T1, MBP-FoxP3dN (Mus musculus, UniProt Q99JB6 188-423).
T1 sequence: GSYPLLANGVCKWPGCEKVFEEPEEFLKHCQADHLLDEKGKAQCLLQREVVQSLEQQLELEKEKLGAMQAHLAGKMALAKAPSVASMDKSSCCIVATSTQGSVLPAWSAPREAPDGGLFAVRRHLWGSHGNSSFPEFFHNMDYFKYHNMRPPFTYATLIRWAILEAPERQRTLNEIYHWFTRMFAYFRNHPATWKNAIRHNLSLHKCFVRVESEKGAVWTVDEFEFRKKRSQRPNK
As to the kind of experiment: PD-seq (MBP pull-down with sequencing); 20 mM Tris-HCl pH 7.5, 100 mM NaCl, 1.5 mM MgCl2, 0.4 uM protein, 0.1 uM dsDNA library, 30 min, room temperature, amylose pull-down; high values mean tight binding. Conditions: protein: recombinant; tags: His6-MBP; chain copies: 2; dsDNA, one strand shown. An outline of the steps:
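Mouse FoxP3 or FoxP1 fragment lacking the N-terminus, His6-MBP-tagged and expressed in E. coli, was incubated at 0.4 µM with 0.1 µM Klenow-filled degenerate double-stranded DNA library for 30 min at room temperature in Tris pH 7.5 buffer with NaCl and MgCl2. Complexes captured on amylose resin were washed three times and their DNA sequenced on Illumina. Binding is reads-per-million enrichment of pull-down over input, replicates pooled.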
In the case of “GATGATTGTTCTCCCAGCTGATGAATTGAAGGGATCGAGTAAACAAATTTTCCTAATCTTTCTGTTCAAGCGCCATCTAC”, the binding signal is 0.265 RPM ratio (pull-down/input). The figure for “GATGATTGTTCTCCCAGCTGATGAATTTGTGTACTCGAGTAAACAAATTTTCCTAATCTTTCTGTTCAAGCGCCATCTAC” is 6.72 RPM ratio (pull-down/input); for “GATGATTGTTCTCCCAGCTGATGAATTCCACCCGTCGAGTAAACAAATTTTCCTAATCTTTCTGTTCAAGCGCCATCTAC” it is 0.242 RPM ratio (pull-down/input); for “GATGATTGTTCTCCCAGCTGATGAATTTTTCAGTTCGAGTAAACAAATTTTCCTAATCTTTCTGTTCAAGCGCCATCTAC” it is 0.248 RPM ratio (pull-down/input). With “GATGATTGTTCTCCCAGCTGATGAATTCTTTTGTTCGAGTAAACAAATTTTCCTAATCTTTCTGTTCAAGCGCCATCTAC”, the binding signal was 0.487 RPM ratio (pull-down/input).

As to “GATGATTGTTCTCCCAGCTGATGAATTCTAAAGCTCGAGTAAACAAATTTTCCTAATCTTTCTGTTCAAGCGCCATCTAC”, the binding signal is 0.248 RPM ratio (pull-down/input).

“GATGATTGTTCTCCCAGCTGATGAATTAGGCTGATCGAGTAAACAAATTTTCCTAATCTTTCTGTTCAAGCGCCATCTAC”: the binding signal was 0.537 RPM ratio (pull-down/input). For the sequence “GATGATTGTTCTCCCAGCTGATGAATTTGGGCATTCGAGTAAACAAATTTTCCTAATCTTTCTGTTCAAGCGCCATCTAC”, the binding signal is 4.79 RPM ratio (pull-down/input). The figure for “GATGATTGTTCTCCCAGCTGATGAATTTACAGGCTCGAGTAAACAAATTTTCCTAATCTTTCTGTTCAAGCGCCATCTAC” is 0.441 RPM ratio (pull-down/input); for “GATGATTGTTCTCCCAGCTGATGAATTTTGCGCATCGAGTAAACAAATTTTCCTAATCTTTCTGTTCAAGCGCCATCTAC” it is 1.98 RPM ratio (pull-down/input); for “GATGATTGTTCTCCCAGCTGATGAATTTTGTTCTTCGAGTAAACAAATTTTCCTAATCTTTCTGTTCAAGCGCCATCTAC” it is 1.21 RPM ratio (pull-down/input). As to “GATGATTGTTCTCCCAGCTGATGAATTGATCATTTCGAGTAAACAAATTTTCCTAATCTTTCTGTTCAAGCGCCATCTAC”, the binding signal is 0.757 RPM ratio (pull-down/input). The figure for “GATGATTGTTCTCCCAGCTGATGAATTGTGCTGTTCGAGTAAACAAATTTTCCTAATCTTTCTGTTCAAGCGCCATCTAC” is 3.6 RPM ratio (pull-down/input); for “GATGATTGTTCTCCCAGCTGATGAATTAGCTGTCTCGAGTAAACAAATTTTCCTAATCTTTCTGTTCAAGCGCCATCTAC” it is 2.44 RPM ratio (pull-down/input). “GATGATTGTTCTCCCAGCTGATGAATTATTGGAGTCGAGTAAACAAATTTTCCTAATCTTTCTGTTCAAGCGCCATCTAC”: the binding signal is 0.296 RPM ratio (pull-down/input). Consider “GATGATTGTTCTCCCAGCTGATGAATTCTGGAATTCGAGTAAACAAATTTTCCTAATCTTTCTGTTCAAGCGCCATCTAC”, for which the binding signal is 0.579 RPM ratio (pull-down/input). For “GATGATTGTTCTCCCAGCTGATGAATTGATTGTGTCGAGTAAACAAATTTTCCTAATCTTTCTGTTCAAGCGCCATCTAC”, the binding signal is 3.72 RPM ratio (pull-down/input). “GATGATTGTTCTCCCAGCTGATGAATTATGCAACTCGAGTAAACAAATTTTCCTAATCTTTCTGTTCAAGCGCCATCTAC”: the binding signal was 6.6 RPM ratio (pull-down/input). Turning to “GATGATTGTTCTCCCAGCTGATGAATTTTTGTACTCGAGTAAACAAATTTTCCTAATCTTTCTGTTCAAGCGCCATCTAC”, the binding signal was 0.489 RPM ratio (pull-down/input). “GATGATTGTTCTCCCAGCTGATGAATTCTTCGACTCGAGTAAACAAATTTTCCTAATCTTTCTGTTCAAGCGCCATCTAC”: the binding signal was 0.239 RPM ratio (pull-down/input). As for “GATGATTGTTCTCCCAGCTGATGAATTACGGCCATCGAGTAAACAAATTTTCCTAATCTTTCTGTTCAAGCGCCATCTAC”, the binding signal was 1.15 RPM ratio (pull-down/input). On to “GATGATTGTTCTCCCAGCTGATGAATTTCCGTGGTCGAGTAAACAAATTTTCCTAATCTTTCTGTTCAAGCGCCATCTAC”, for which the binding signal was 0.282 RPM ratio (pull-down/input). Turning to “GATGATTGTTCTCCCAGCTGATGAATTGCGTCATTCGAGTAAACAAATTTTCCTAATCTTTCTGTTCAAGCGCCATCTAC”, the binding signal is 2.09 RPM ratio (pull-down/input).

For the sequence “GATGATTGTTCTCCCAGCTGATGAATTTCAGGGCTCGAGTAAACAAATTTTCCTAATCTTTCTGTTCAAGCGCCATCTAC”, the binding signal was 0.225 RPM ratio (pull-down/input). The figure for “GATGATTGTTCTCCCAGCTGATGAATTGGGCATCTCGAGTAAACAAATTTTCCTAATCTTTCTGTTCAAGCGCCATCTAC” is 6.41 RPM ratio (pull-down/input); for “GATGATTGTTCTCCCAGCTGATGAATTTATGAATTCGAGTAAACAAATTTTCCTAATCTTTCTGTTCAAGCGCCATCTAC” it is 0.946 RPM ratio (pull-down/input); for “GATGATTGTTCTCCCAGCTGATGAATTTATTTTCTCGAGTAAACAAATTTTCCTAATCTTTCTGTTCAAGCGCCATCTAC” it is 5.54 RPM ratio (pull-down/input). The figure for “GATGATTGTTCTCCCAGCTGATGAATTTATTTATTCGAGTAAACAAATTTTCCTAATCTTTCTGTTCAAGCGCCATCTAC” is 5.86 RPM ratio (pull-down/input). Regarding “GATGATTGTTCTCCCAGCTGATGAATTAGAATAGTCGAGTAAACAAATTTTCCTAATCTTTCTGTTCAAGCGCCATCTAC”, the binding signal is 0.342 RPM ratio (pull-down/input). “GATGATTGTTCTCCCAGCTGATGAATTAGGTAGTTCGAGTAAACAAATTTTCCTAATCTTTCTGTTCAAGCGCCATCTAC”: the binding signal was 0.919 RPM ratio (pull-down/input). As for “GATGATTGTTCTCCCAGCTGATGAATTGAGTACTTCGAGTAAACAAATTTTCCTAATCTTTCTGTTCAAGCGCCATCTAC”, the binding signal was 0.524 RPM ratio (pull-down/input). Regarding “GATGATTGTTCTCCCAGCTGATGAATTTGGGTGTTCGAGTAAACAAATTTTCCTAATCTTTCTGTTCAAGCGCCATCTAC”, the binding signal was 1.11 RPM ratio (pull-down/input).
